According to PubChem BioAssay:
The source made the active and inactive calls. No stated cut-off is given here; in the data, active means fold change permeability below about 0.7 or above about 1.3; inactive means in between.

experiment: modulators of brain endothelial barrier permeability, primary screen, cell-based, FITC-avidin fluorescence, HTS (AID 1963498); conditions: actives lie on both sides; further: test concentration not given here

| SMILES | fold change permeability |
| --- | --- |
| CC(O)C(O)[C@H]1CNc2nc(N)[nH]c(=O)c2N1 (some centres undefined) | 1.4 (active) |
| CC(C)COCC(CN(Cc1ccccc1)c1ccccc1)N1CCCC1 (centres undefined) | 1 (inactive) |
| OC1(c2ccc(Cl)cc2)CCN(Cc2c[nH]c3ccccc23)CC1 | 1.4 (active) |
| CC(=O)Oc1cc(C(C)C)c(OCCN(C)C)cc1C | 0.8 (inactive) |
| O=C(c1ccoc1)N1CCN(c2cc(-c3ccco3)nc3cc(-c4ccccc4)nn23)CC1 | 1.2 (inactive) |
| Oc1ccc2c(c1)CC[C@H](c1ccccc1)[C@@H]2c1ccc(OCCN2CCCC2)cc1 | 1.3 (active) |
| CCOc1cc(C(=O)Nc2ccc(Cl)c(-c3nc4ccccc4[nH]3)c2)cc(OCC)c1OCC | 1.7 (active) |
| Nc1nc2[nH]c(=O)cnc2c(=O)[nH]1 | 1.4 (active) |
| NCCCCCC(=O)O | 1.1 (inactive) |
| CC(=O)SCC[N+](C)(C)C | 0.8 (inactive) |
| COc1nc(C)cnc1NS(=O)(=O)c1cccnc1-c1ccc(-c2nnco2)cc1 | 1.4 (active) |
| O=C(O)C1=CCCNC1 | 1 (inactive) |
| Oc1ccc2ccccc2c1SSc1c(O)ccc2ccccc12 | 1.6 (active) |
| CCCCCC[C@@H]([C@@H](C)O)n1cnc2c(N)ncnc21 | 0.7 (active) |
| Cc1cc(NC(=O)Nc2ccc3c(ccn3C)c2)sn1 | 1.2 (inactive) |
| COc1cc([C@@H]2c3cc4c(cc3[C@@H](O[C@@H]3O[C@@H]5CO[C@@H](C)O[C@H]5[C@H](O)[C@H]3O)[C@H]3COC(=O)[C@H]23)OCO4)cc(OC)c1O | 0.9 (inactive) |
| C[C@@H](CN1CCC(Cc2ccccc2)CC1)[C@@H](O)c1ccc(O)cc1 | 1.3 (active) |
| C=C1C[C@@]23CC[C@H]4[C@@](C)(CCC[C@@]4(C)C(=O)O)[C@@H]2CC[C@]1(O)C3 | 0.9 (inactive) |
| CCCCOc1ccc(CC/C=C2\SC(=O)N(CCN)C2=O)cc1 | 1.6 (active) |
| C[C@]12CC[C@@H]3c4ccc(O)cc4CC[C@H]3[C@@H]1[C@@H](O)[C@@H](O)[C@@H]2O | 0.8 (inactive) |

| SMILES | fold change permeability |
| --- | --- |
| CN1CCC(=C2c3ccccc3CC(=O)c3sccc32)CC1 | 1.4 (active) |
| CCn1cc(C(=O)O)c(=O)c2cc3c(cc21)OCO3 | 1 (inactive) |
| CN1C[C@H](C(=O)N[C@]2(C)O[C@@]3(O)[C@@H]4CCCN4C(=O)[C@H](Cc4ccccc4)N3C2=O)C[C@@H]2c3cccc4[nH]cc(c34)C[C@H]21 | 1.4 (active) |
| O=c1[nH]c2cc(C(F)(F)F)ccc2n1-c1cc(C(F)(F)F)ccc1O | 1.3 (active) |
| Nc1c(C(=O)Nc2c(F)cc(F)cc2Br)sc2nc3c(cc12)CCC3 | 0.9 (inactive) |
| Oc1cc2c(c(Cl)c1O)CCNCC2c1ccccc1 (centres undefined) | 1.6 (active) |
| O=c1[nH]c2cc([N+](=O)[O-])c([N+](=O)[O-])cc2[nH]c1=O | 1.2 (inactive) |
| CSC(N)=NCCC[C@H](N)C(=O)O | 0.7 (active) |
| O=C1CCc2cc(OCCCCc3nnnn3C3CCCCC3)ccc2N1 | 0.9 (inactive) |
| CC12CC3CC(C)(C1)CC(N)(C3)C2 | 0.8 (inactive) |
| O=C1NC(c2cccc([N+](=O)[O-])c2)=CCN1c1ccccc1O | 0.9 (inactive) |
| COc1cc(CNC(=O)CCCCCCC(C)C)ccc1O | 0.7 (active) |
| O=c1[nH]c2cc(Cl)ccc2c(O)c1-c1cccc(Oc2ccccc2)c1 | 1.4 (active) |
| c1ccc(Cn2c(NCc3ccco3)nc3ccccc32)cc1 | 1.6 (active) |
| CCN(CC)CCCCCCCCOC(=O)c1cc(OC)c(OC)c(OC)c1 | 1.1 (inactive) |
| N[C@@H](CS(=O)O)C(=O)O | 1 (inactive) |
| CCOC(=O)COc1ccc2c(c1)C[C@@H](NC[C@H](O)c1cccc(Cl)c1)CC2 | 1.1 (inactive) |
| O=c1oc(Cl)c(Cl)c2ccccc12 | 1.4 (active) |
| CCC(=O)NS(=O)(=O)c1ccc(-c2c(-c3ccccc3)noc2C)cc1 | 0.9 (inactive) |
